The source of these data is PubChem BioAssay AID743446 (Broad Institute, 2014).

Potency and affinity values are given separately. A number with no mark means an inactive call. No rule for the calls is given here.

The nature of the assay: HEK293 cell cytotoxicity, dose response, cytotoxicity control, plate reader, cherry-picked samples (AID 743446). As to conditions: stronger effect = lower value; at 26 µM unless noted.
For the compound `N#C[C@H]1[C@@H](c2ccc(C3=CCCCC3)cc2)[C@H](CO)N1C(=O)c1ccccn1`, the max activity is 74.4% [at 12 µM].
Take `CC[C@H](CO)Oc1cc(NCc2ccc(Cl)c(Cl)c2)c2ncn(C(C)C)c2c1`: the max activity is 27.3% [at 0.05 µM].
On to `C[C@H](CO)N1C[C@H](C)[C@H](CN(C)Cc2ccncc2)Oc2ncc(C#CCC3CCCCC3)cc2C1=O`, for which the max activity is 18.1% [at 3 µM].
Turning to `CO[C@@H]1CN(C)C(=O)c2cc(NC(C)=O)ccc2OC[C@@H](C)N(Cc2ccc(F)cc2)C[C@@H]1C`, the max activity was 59.8% [at 0.05 µM].
The figure for `CC(C)(C)c1ccc(Cn2c(=O)cnc3ccccc32)cc1` is -26.8% [at 12 µM].
Regarding `O=C(c1cc(-c2ccccc2Cl)on1)N1CCCC1`, the max activity is 27.2%.
The result for `Cc1csc(NC(=O)c2ccc(OCC3CCCO3)cc2)n1` (stereo not given) reads 28.1% [at 3 µM].
Consider `C[C@H](CO)N1C[C@H](C)[C@H](CN(C)C(=O)Nc2cccc3ccccc23)OCCCC[C@H](C)Oc2ccc(NC(=O)C3CCCCC3)cc2C1=O`, for which the max activity was 31.6% [at 12 µM].
With `Cn1nnnc1SCC(=O)N1CCN(C(=O)c2ccco2)CC1`, the max activity is -12.8% [at 0.05 µM].
As to `Cc1ccc(NC(=O)c2sc3ccccc3c2Cl)nc1`, the max activity was 24.8% [at 12 µM].
For `O=C(CCc1nnc(CCCCc2ccccc2)o1)N1CCCC(O)C1` (stereo not given), the max activity is -17.7% [at 0.1 µM].
`CC(C)Oc1ccc(CNC(=O)CC(c2ccccc2)c2cc(Cl)ccc2O)cc1` (stereo not given): the max activity was 29.6% [at 0.8 µM].
Regarding `COc1ccc(C(=O)CC(Sc2ccccc2N)c2ccc(OC)cc2)cc1` (stereo not given), the max activity was 24.8% [at 0.8 µM].
With `COc1ccc(-n2cc(C(=O)c3ccccc3O)cn2)cc1`, the max activity was 69.9% [at 3 µM].
The figure for `CC(C)(C)C(=O)Nc1ccc(NC(=O)c2ccco2)nc1` is 11.3% [at 0.38 µM]; for `COc1ccc(-c2cn3cc(C)ccc3n2)cc1F` it is 44.7% [at 12 µM]; for `CCCNC(=O)N1[C@H](C#N)[C@H](c2ccc(C#Cc3ccc(F)cc3)cc2)[C@H]1CO` it is -37%.
The result for `N#C[C@@H]1[C@H](c2ccc(C#Cc3cccc(F)c3)cc2)[C@@H](CO)N1C(=O)C1CCC1` reads 22.1% [at 12 µM]; that for `Cc1ccc(CNS(=O)(=O)c2ccc3c(c2)CCN3C(=O)CCCC(=O)O)cc1`, 14.5% [at 6 µM].
Consider `Cc1ccc(-c2nc(-c3ccncc3)no2)c(Cl)c1`, for which the max activity is 10% [at 1.6 µM].
Turning to `CC(C)(C)c1ccc(C(=O)NCCOc2ccccc2F)cc1`, the max activity was 23.5%.
For `O=C(CN1CCOc2ccccc21)NCc1ccc(F)cc1`, the max activity is 16.4% [at 6 µM].
Turning to `C=CCNc1nc(-c2cc3ccccc3o2)cs1`, the max activity was -11.4% [at 0.8 µM].
The result for `COc1ccc(-n2nnnc2-c2nc3ccccc3s2)cc1` reads 34.3% [at 0.8 µM].
As for `O=C(Nc1nc2c(s1)CCCC2)C1COc2ccccc2O1` (stereo not given), the max activity is 55.6% [at 0.05 µM].
